# Giardia FBPA inh: qHTS Assay for Inhibitors of Fructose-1,6-bisphosphate Aldolase from Giardia Lamblia | A8B2U2 | purified Giardia FBPA | Potency, µM (doses to about 59.6 µM), for the others: at the top dose activity, negative = inhibition, usual class: inhibitors | actives 0.71% (n = 290,000); also: potency is read from the fitted curve at half-maximal effect; % is scaled to controls: 0 for no effect and ±100 for the full control effect; nearly all actives have a fitted effect of over 55% in size
# Target sequence (A8B2U2 whole entry, looked up): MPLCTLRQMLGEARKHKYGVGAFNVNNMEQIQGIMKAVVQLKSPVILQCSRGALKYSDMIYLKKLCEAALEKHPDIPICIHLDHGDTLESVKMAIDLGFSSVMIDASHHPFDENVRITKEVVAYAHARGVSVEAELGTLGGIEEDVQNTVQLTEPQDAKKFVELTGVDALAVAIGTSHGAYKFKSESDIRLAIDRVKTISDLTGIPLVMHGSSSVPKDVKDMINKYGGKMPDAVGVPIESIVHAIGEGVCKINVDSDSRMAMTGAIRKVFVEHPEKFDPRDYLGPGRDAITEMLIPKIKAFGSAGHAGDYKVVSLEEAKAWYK
#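 Giardia FBPA (40 nM reagent) was preincubated 10 min at RT with compound (up to 57.5 uM final), then substrate plus GAPDH/TPI/NAD/arsenate coupling system with diaphorase/resazurin was added; resorufin fluorescence (525/598 nm) was read after 20 min.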
# Tb PYK inh: qHTS of Trypanosoma Brucei Inhibitors; TbPYK enzyme, Kinase-Glo Plus ATP luminescence, 45 min; actives 0.12% (n = 410,000); AID 624173, 2012; Potency, µM (highest dose often 76.8 µM), for inactives: top-dose activity, negative = inhibition, usual class: inhibitors; pyruvate kinase (Trypanosoma brucei), Q57TT1; also: potency is read from the fitted curve at half-maximal effect; % is scaled to controls: 0 for no effect and ±100 for the full control effect; nearly all actives have a fitted effect of over 50% in size
#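 ADP (130 uM final) triggers the TbPYK reaction after compound addition; incubation is 45 min at room temperature. Kinase-Glo Plus is then added and luminescence imaged. Normalized data are fitted to concentration-effect curves.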
# LmPK inhibitor: qHTS Assay for Inhibitors of Leishmania Mexicana Pyruvate Kinase (LmPK) | actives 0.37% (n = 290,000) | Potency, µM (top dose mostly 57.5 µM), inactives show at the top dose activity change, negative = inhibition, actives largely listed as inhibitors | purified LmPK, Kinase-Glo ATP luminescence, 1 h | Q27686; also: potency is read from the fitted curve at half-maximal effect; % is scaled to controls: 0 for no effect and ±100 for the full control effect
#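 Screened at intermediate enzyme activity to detect both inhibitors and activators: LmPK at 0.1 nM, with a 0.5 nM enzyme column as activation reference. PEP 0.5 mM, ADP 0.1 mM; ATP detected by luminescence after 1 h.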
# Shiga toxin inh: A qHTS for Small Molecule Inhibitors of Shiga Toxin | inhibition, % at 38.7 µM | Vero cells, Shiga toxin protein synthesis inhibition reporter | actives 9.2% (n = 290,000); in the data active = inhibition mostly above about 28%, no sharp cut-off; inactive = mostly below about 43%; also: 0% is about no effect
# CHX counter: Cycloheximide Counterscreen for Small Molecule Inhibitors of Shiga Toxin; cell reporter, cycloheximide protein synthesis inhibition counterscreen; max response, %; actives 12% (n = 300,000); in the data active = max response mostly above about 13%, no sharp cut-off; inactive = mostly below about 14%; also: read at 38.3 µM for the half of the compounds with a filed dose; 0% is about no effect
# RE007 growth inh: qHTS Assay for Inhibitors of the HIV-1 protein Vpr. S. pombe RE007 Vpr strain, BacTiter-Glo ATP luminescence, 24 h. Potency, µM (doses to about 92.2 µM), inactives show top-dose activity change, negative = less growth, hits mostly inhibitors. actives 0.21% (n = 360,000). AID 651644, 2012; active = well fitted falling curve with a large enough effect; also: potency is read from the fitted curve at half-maximal effect; % is scaled to controls: 0 for no effect and ±100 for the full control effect; nearly all actives have a fitted effect of over 50% in size
#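 Fission yeast RE007 carrying one integrated HIV-1 vpr copy, seeded at OD 0.01 in PMG+AL medium with 23 nL pinned compound. Grown 24 h at 30 degrees; viability read by BacTiter-Glo luminescence after 5 min.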
# * = called active by the depositor; ? = inconclusive; nt = no result shown; + = active, no number. Only a selection was taken, and hits are over-represented in it overall. Unless noted, calls follow the shape of the dose curve; as a rule, active = well fitted curve in the direction sought with a large enough effect; inconclusive = small, poorly fitted or top-dose-only effect, or another doubt; inactive = no such curve, though single readings can be large; an effect the other way counts as inactive or inconclusive.
SMILES,Giardia FBPA inh,Tb PYK inh,LmPK inhibitor,Shiga toxin inh,CHX counter,RE007 growth inh
CCOc1ccccc1NC(=O)C1=C(C)Nc2ncnn2C1c1ccc(C)o1 (configuration not stated),nt,-3.1%,nt,nt,nt,nt
Clc1cccc(Oc2cnc3ccccc3n2)c1,5.9%,-3.0%,-4.5%,33.1,22.3*,-11.6%
CC(C)(C)c1ccc(/C=N/N2C(=O)CSC2=S)cc1,-20.5%,-5.3%,3.7%,29.7,15.8*,7.4%
NC(=O)C1CC(=O)N(c2ccc(OCc3ccc(Cl)cc3Cl)cc2)C1 (configuration not stated),2.0%,8.0%,8.4%,58.4,25.6*,90.0%
COc1ccc(C2CC(=O)N3CN(C4CCCCC4)CSC3=C2C#N)c(OC)c1 (configuration not stated),nt,17.8µM*,nt,nt,nt,nt
CCn1c(Cn2nnc(-c3ccccc3)n2)nnc1SCC(=O)Nc1ccc(N(C)C)cc1,-2.7%,-21.8%,3.8%,-26.3,-7.3,6.4%
O=C(Nc1ccc2c(c1)OCCO2)C1c2ccccc2OCC(=O)N1CCCN1CCOCC1 (configuration not stated),nt,1.8%,nt,nt,nt,4.2%
Cn1nc(-c2ccccc2)cc1NC(=O)c1ccccc1,3.4%,-1.7%,2.5%,18.9,11.6*,-12.2%
COc1ccc(/C=C/C(=O)C(C(N)=O)=C2SCCS2)cc1,4.2%,-3.4%,-1.0%,49.2*,31.1*,-3.0%
CC(=O)Oc1ccccc1C(=O)NC(C)CCc1ccccc1 (configuration not stated),4.8%,3.0%,-2.0%,13.8,11.8,41.6%
CCCN1C(=O)c2ccc(C(=O)Nc3ccccc3C(=O)O)cc2C1=O,-2.1%,-1.2%,-3.9%,46.5,15.6*,-8.9%
Cc1ccc(-c2cc(O)cc3sc(=O)oc23)cc1C,-2.1%,-3.7%,1.0%,11.6,9.2,39.8µM*
O=C1CCCN1CCCN=c1c([N+](=O)[O-])nn(-c2ccc(Cl)cc2)n1O,-6.8%,1.4%,-4.2%,29.0,12.8,?
Cc1cc(Cl)ccc1OCc1n[nH]c(=S)n1C1CCCCC1,29.4%,?,12.6µM*,16.3,-0.9,-17.7%
O=C(CCn1cccn1)Nc1ccc2c(c1)OCCO2,nt,-5.9%,-8.3%,91.9*,56.8*,-5.3%
C/C(=N\NC(=O)c1nn(C)c(C)c1Br)c1ccc(NC(=O)c2ccccc2F)cc1,9.7%,-4.5%,0.4%,+,18.0*,-13.4%
COc1ccc(O)c(-c2[nH]ncc2C(=O)c2cccc(C)c2)c1,-9.3%,-10.5%,-4.0%,-3.2,-3.1,-3.3%
Cc1ccc(NC(=O)C2CCCN(C(=O)c3ccc(Cl)cc3)C2)cc1C (configuration not stated),-3.0%,0.8%,7.6%,72.4*,40.1*,-15.6%
COC(=O)C1(C(=O)OC)C[C@H](c2ccc(OC)cc2)N(Cc2ccccc2OC)[C@@H]1c1ccccc1,nt,nt,nt,nt,nt,-1.4%
C/C(CC(=O)Nc1ccc2c(c1)OCCO2)=N\NC(=O)C(=O)Nc1ccccc1C,-0.4%,7.6%,-2.8%,27.7,13.1,6.8%
COc1cc(SC)ccc1C(=O)Nc1ccccn1,-11.5%,-14.8%,-16.0%,45.7,33.9*,-18.8%
COc1ccc(C(=O)Nc2ccc(Cl)cc2C(=O)NCc2ccco2)cc1OC,-8.0%,-0.6%,-1.1%,54.6*,42.5*,6.0%
Cc1ccc(-c2cc(C(=O)O)c3cc(Br)ccc3n2)s1,-12.2%,6.3%,-7.1%,41.7*,23.4*,-18.0%
COc1cccc2cc(C(=O)NCCc3ccccc3)c(=O)oc12,12.7%,5.1%,7.0%,-4.0,17.0*,-19.7%
CCN(c1ccccc1)S(=O)(=O)c1cc(NC(=O)Nc2ccccc2C#N)ccc1Cl,1.5%,-0.2%,1.4%,-0.9,-5.4,-1.8%
SMILES,Giardia FBPA inh,Tb PYK inh,LmPK inhibitor,Shiga toxin inh,CHX counter,RE007 growth inh
Cc1ccc(NC(=O)Nc2cccnc2)cc1Cl,5.9%,-1.9%,8.2%,62.6*,37.5*,6.8%
CN(C(=O)c1cccc(COc2ccc(Cl)cc2Cl)c1)c1ccccc1,4.8%,-2.1%,1.1%,185.1*,170.6*,0.0%
CCCNS(=O)(=O)c1ccc(OCC(=O)NCC2CCCO2)cc1 (configuration not stated),-2.3%,-2.5%,0.0%,-8.6,-7.5,13.3%
COc1ccc(-c2cc(C(=O)NCCc3ccc(OC)c(OC)c3)c3c(-c4ccc(F)cc4)[nH]nc3n2)cc1,nt,6.2%,nt,nt,nt,nt
Cc1nc2c(OCc3ccccc3)cccn2c1CC#N,-1.5%,nt,nt,nt,nt,nt
O=C(NC1CCCc2c1cnn2-c1ccc(F)cc1F)c1ccccc1N1CCOCC1 (configuration not stated),1.2%,3.5%,4.9%,-16.1,9.0,13.9%
O=C(CN1CCN(c2ccc(O)cc2)CC1)Nc1ccccc1C(=O)NCCc1ccccc1,nt,28.2µM*,nt,nt,nt,-7.6%
CCCOc1ccc(/C=N/Nc2ccccc2[N+](=O)[O-])c(O)c1,2.0%,?,-14.3%,73.7*,57.5*,-15.7%
COC(=O)c1cc2occc2n1CC(=O)Nc1ccc(C(C)C)cc1,nt,-4.7%,nt,nt,nt,nt
Cc1c(C(=O)N2CCCCC2)oc2ccc(Br)cc12,nt,1.0%,nt,nt,nt,-1.0%
Cc1ccc(CNC(=O)Nc2cccc(C)c2)cc1,3.8%,6.0%,2.3%,74.9*,37.3*,3.1%
Cc1ccc(N2NC(C)(c3cccs3)NC2=S)cc1 (configuration not stated),-12.1%,-3.0%,6.0%,73.8*,30.7*,-0.3%
CCOC(=O)N1CCN(S(=O)(=O)N2CCCC(C(=O)NCCc3ccc(OCC)c(OCC)c3)C2)CC1 (configuration not stated),0.7%,10.4%,0.4%,4.2,-1.6,-14.6%
O=C(O)c1ccc(Cl)c(NC(=S)NC(=O)c2ccccc2[N+](=O)[O-])c1,14.9%,-14.1%,0.2%,-8.3,1.4,8.7%
Cc1[nH]n(-c2ccccc2)c(=O)c1/C=N/N1C(=O)c2cccc3cccc(c23)C1=O,-3.4%,-2.6%,-2.4%,13.7,-0.8,-11.5%
Cn1cc(-c2ccno2)c(C(=O)O)n1,-16.9%,0.5%,3.2%,12.0,-0.7,-1.2%
O=c1[nH]c(=S)[nH]c2nccnc12,nt,-4.5%,nt,nt,nt,12.3%
Cc1[nH]c2c(ccc3cccnc32)c1C,-14.2%,2.4%,-0.9%,41.5*,17.1*,-14.2%
O=C(CSc1nnc2c3c4c(sc3ncn12)CCCC4)NCc1ccco1,5.0%,-1.1%,0.5%,-6.7,-0.7,12.5%
O=S(=O)(c1ccccc1)N1CCN(c2nc3ccccc3s2)CC1,-1.4%,2.2%,3.6%,24.0,11.6,5.4%
Cc1ccc(S(=O)(=O)/C=C/C#N)cc1,?,nt,nt,-17.9,-18.0,nt
CCn1c(=O)c2cc(C(=O)NCCC(C)C)sc2c2ccccc21,0.8%,1.7%,1.4%,-3.2,-1.9,-4.1%
Cc1cc(NC(=O)C(C)C)ncc1NC(=O)c1cccc(F)c1,2.0%,4.3%,6.3%,-0.4,-1.5,-1.8%
CCc1nc2ccc(C(=O)NCCc3ccco3)cc2nc1CC,-2.1%,-6.4%,4.2%,64.8*,44.7*,13.2%
